Results: PubChem BioAssay AID1159580 (chemical genetic matrix, 2015)
Among all 5,500 compounds or so, about 2,000 (36%) were called active. Not shown: some 18% with an inconclusive outcome. Some of the results follow. Unmarked numbers belong to inactive results. Rule as the data show it: active = normalized growth mostly below about 0.91 (no sharp cut-off); inconclusive = no clear call, values can overlap the other calls; inactive = mostly above about 0.92.

Experiment: chemical genetic growth profiling, strain panel (AID 1159580);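 also: tested at 20 µM; growth read once vehicle control cultures reached saturation at 30 °C; 1 = growth at the plate median or of vehicle wells; lower values mean less growth of the strain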
Details: S. cerevisiae deletion strains, growth OD
[1] = locus YAL013W, strain DEP1, hits give low values
[2] = locus YBR229C, strain ROT2, hits give low values
[3] = locus YDL101C, strain DUN1, hits give low values
[4] = locus YDR150W, strain NUM1, hits give low values
[5] = locus YEL061C, strain CIN8, hits give low values
[6] = locus YGR078C, strain PAC10, hits give low values
[7] = locus YHR030C, strain SLT2, hits give low values
[8] = locus YHR087W, strain rtc3, hits give low values
[9] = locus YJR043C, strain POL32, hits give low values
[10] = locus YJR075W, strain HOC1, hits give low values
[11] = locus YLR039C, strain RIC1, hits give low values
[12] = locus YLR058C, strain SHM2 (second series), hits give low values
[13] = locus YLR085C, strain ARP6, hits give low values
[14] = locus YLR262C, strain YPT6, hits give low values
[15] = locus YML094W, strain GIM5, hits give low values
[16] = locus YMR219W, strain ESC1, hits give low values
[17] = locus YMR263W, strain SAP30, hits give low values
[18] = locus YNL153C, strain GIM3, hits give low values
[19] = locus YNL298W, strain CLA4 (second series), hits give low values
[20] = locus YNL322C, strain KRE1, hits give low values
[21] = locus YNR030W, strain Alg12, hits give low values
[22] = locus YPL055C, strain LGE1, hits give low values
[23] = locus YPL241C, strain CIN2, hits give low values
[24] = locus YPR135W, strain CTF4, hits give low values

## COCc1cc(=O)n2[nH]c(C(C)(C)C)cc2n1
[1]
  normalized growth: 1.01
[2]
  normalized growth: 0.986
[3]
  normalized growth: 0.996
[4]
  normalized growth: 1.04
[5]
  normalized growth: 0.939
[6]
  normalized growth: 1.01
[7]
  normalized growth: 1.07
[8]
  normalized growth: 1.01
Locus YJL187C, strain SWE1, hits give low values
  normalized growth: 0.162 (active)
[9]
  normalized growth: 1.04
[10]
  normalized growth: 1.01
[11]
  normalized growth: 1.02
[12]
  normalized growth: 0.988
[13]
  normalized growth: 0.959
[14]
  normalized growth: 1.03
[15]
  normalized growth: 0.986
[16]
  normalized growth: 0.996
[17]
  normalized growth: 1.04
[18]
  normalized growth: 1.02
[19]
  normalized growth: 0.965
[20]
  normalized growth: 0.999
[21]
  normalized growth: 1.01
[22]
  normalized growth: 1.08
[23]
  normalized growth: 0.977
[24]
  normalized growth: 1.14

## Clc1ccc(CN2CCN(c3cccc4[nH]ccc34)CC2)cc1Cl
Locus YAR019C, strain CDC15, hits give low values
  normalized growth: 0.997
Locus YBL105C, strain PKC1, hits give low values
  normalized growth: 0.993
Locus YBR135W, strain CKS1, hits give low values
  normalized growth: 0.995
Locus YBR136W, strain MEC1, hits give low values
  normalized growth: 0.994
Locus YBR160W, strain CDC28, hits give low values
  normalized growth: 0.986
Locus YDL017W, strain CDC7, hits give low values
  normalized growth: 0.994
Locus YDL028C, strain MPS1, hits give low values
  normalized growth: 0.999
[3]
  normalized growth: 0.988
Locus YDL108W, strain KIN28, hits give low values
  normalized growth: 0.983
Locus YDL132W, strain cdc53, hits give low values
  normalized growth: 0.993
Locus YDL214C, strain PRR2, hits give low values
  normalized growth: 0.962
Locus YDR052C, strain DBF4, hits give low values
  normalized growth: 0.996
Locus YDR054C, strain cdc34, hits give low values
  normalized growth: 0.993
Locus YDR226W, strain ADK1, hits give low values
  normalized growth: 0.984
Locus YDR477W, strain SNF1, hits give low values
  normalized growth: 0.972
Locus YER123W, strain YCK3, hits give low values
  normalized growth: 0.917
Locus YER133W, strain GLC7, hits give low values
  normalized growth: 0.977
Locus YFL009W, strain cdc4, hits give low values
  normalized growth: 0.986
Locus YFL029C, strain CAK1, hits give low values
  normalized growth: 0.994
Locus YFR003C, strain YPI1, hits give low values
  normalized growth: 0.992
Locus YFR019W, strain FAB1, hits give low values
  normalized growth: 0.971
Locus YFR028C, strain CDC14, hits give low values
  normalized growth: 0.991
Locus YGR040W, strain KSS1, hits give low values
  normalized growth: 0.962
Locus YGR052W, strain FMP48, hits give low values
  normalized growth: 1.1
Locus YGR092W, strain DBF2, hits give low values
  normalized growth: 0.942
[7]
  normalized growth: 1.16 [resistant] (active)
Locus YHR079C, strain IRE1, hits give low values
  normalized growth: 1.11
Locus YHR082C, strain KSP1, hits give low values
  normalized growth: 1.09
Locus YHR205W, strain SCH9, hits give low values
  normalized growth: 0.974
Locus YIL147C, strain SLN1, hits give low values
  normalized growth: 0.992
Locus YJL095W, strain BCK1, hits give low values
  normalized growth: 1.1
Locus YJL128C, strain PBS2, hits give low values
  normalized growth: 0.946
Locus YJL157C, strain FAR1, hits give low values
  normalized growth: 0.968
Locus YJR016C, strain ILV3, hits give low values
  normalized growth: 0.993
Locus YJR066W, strain TOR1 (second series), hits give low values
  normalized growth: 0.958
Locus YJR066W, strain TOR1, hits give low values
  normalized growth: 1.13
Locus YKL048C, strain ELM1, hits give low values
  normalized growth: 0.988
Locus YKL067W, strain YNK1, hits give low values
  normalized growth: 0.982
Locus YKL101W, strain HSL1, hits give low values
  normalized growth: 0.968
Locus YKL193C, strain SDS22, hits give low values
  normalized growth: 0.992
Locus YKL203C, strain TOR2, hits give low values
  normalized growth: 1.04
Locus YLR113W, strain HOG1, hits give low values
  normalized growth: 1.07
Locus YLR133W, strain CKI1, hits give low values
  normalized growth: 0.977
Locus YLR403W, strain SFP1, hits give low values
  normalized growth: 0.965
Locus YML070W, strain DAK1, hits give low values
  normalized growth: 0.964
Locus YMR001C, strain CDC5, hits give low values
  normalized growth: 0.993
Locus YMR205C, strain PFK2 (second series), hits give low values
  normalized growth: 0.976
Locus YMR277W, strain FCP1, hits give low values
  normalized growth: 1
Locus YNL006W, strain LST8, hits give low values
  normalized growth: 0.999
Locus YNL020C, strain ARK1, hits give low values
  normalized growth: 0.981
Locus YNL161W, strain CBK1, hits give low values
  normalized growth: 0.998
Locus YNL183C, strain NPR1, hits give low values
  normalized growth: 1.11
Locus YNL207W, strain RIO2, hits give low values
  normalized growth: 0.993
Locus YNL222W, strain SSU72, hits give low values
  normalized growth: 0.992
Locus YNL307C, strain MCK1 (second series), hits give low values
  normalized growth: 0.995
Locus YOL078W, strain AVO1, hits give low values
  normalized growth: 0.996
Locus YOL136C, strain PFK27, hits give low values
  normalized growth: 0.974
Locus YOR061W, strain CKA2, hits give low values
  normalized growth: 0.955
Locus YOR119C, strain RIO1, hits give low values
  normalized growth: 1.03
Locus YOR231W, strain MKK1, hits give low values
  normalized growth: 1.08
Locus YOR329C, strain SCD5, hits give low values
  normalized growth: 0.999
Locus YPL031C, strain PHO85, hits give low values
  normalized growth: 0.977
Locus YPL153C, strain RAD53, hits give low values
  normalized growth: 0.97
Locus YPL204W, strain HRR25, hits give low values
  normalized growth: 0.979
Locus YPL209C, strain IPL1, hits give low values
  normalized growth: 0.997
Locus YPL256C, strain CLN2, hits give low values
  normalized growth: 1.07
Locus YPR025C, strain CCL1, hits give low values
  normalized growth: 0.995
Locus YPR106W, strain ISR1, hits give low values
  normalized growth: 0.99
Locus YPR111W, strain DBF20, hits give low values
  normalized growth: 0.992
Strain NNK1, hits give low values
  normalized growth: 0.993
Strain TSCII, hits give low values
  normalized growth: 1

## c1ccc(CN2CCC(n3nnc4cccnc43)CC2)cc1
[1]
  normalized growth: 0.995
[2]
  normalized growth: 1.01
Locus YCL061C, strain MRC1, hits give low values
  normalized growth: 1.02
[3]
  normalized growth: 0.987
Locus YDL134C, strain PPH21, hits give low values
  normalized growth: 0.993
[4]
  normalized growth: 0.997
[5]
  normalized growth: 1.01
[6]
  normalized growth: 1.01
Locus YGR229C, strain SMI1, hits give low values
  normalized growth: 0.997
[7]
  normalized growth: 0.995
[8]
  normalized growth: 1.01
[9]
  normalized growth: 1.01
[10]
  normalized growth: 1
[11]
  normalized growth: 1
[12]
  normalized growth: 1.04
[13]
  normalized growth: 0.995
[14]
  normalized growth: 0.957
[15]
  normalized growth: 0.984
[16]
  normalized growth: 1
[17]
  normalized growth: 1.01
[18]
  normalized growth: 1.01
[19]
  normalized growth: 0.965
[20]
  normalized growth: 0.996
[21]
  normalized growth: 1.01
[22]
  normalized growth: 1.03
[23]
  normalized growth: 0.983
[24]
  normalized growth: 1.01
